For 16 molecules, max response, outcome and Potency results are on record in PubChem BioAssay (NCATS).

Inconclusive results are not listed. Values without a mark were called inactive. Calls of active or inactive are those of the source. Calls come from the whole dose curve; as a rule, active = well fitted inhibition curve with a large enough effect; inconclusive = small, poorly fitted or top-dose-only effect; inactive = flat fitted curve, though single readings scatter.

Assay in all cases: Cytotoxic Profiling of Annotated Libraries Using Quantitative High-Throughput Screening (AID 1296008); note: nearly all actives have a fitted effect of over 60% in size
Holding throughout (conditions): Five cell lines viability, CellTiter-Glo ATP luminescence, 48-72 h; max response: hits give low values
A general note: Cellular ATP, detected with luciferase, serves as a proxy for viable cell number.

In one test the test system is CRL-7250. In a few lines: (§1)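 Cells exposed to compounds for 48 or 72 hr at 37 degrees Celsius. Viability read as ATP-coupled luminescence with CellTiter-Glo after 10 min at room temperature.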
The test system of another test is HEK293. In outline:
as §1

The subject of another test is HaCat. In outline:
as §1

The test system of a further test is KB-3-1. In outline:
as §1

In a further test the test system is NIH3T3. In outline: as §1
% is set by controls: 0 for no effect and ±100 for the full control effect; potency is the fitted concentration of half-maximal effect.

`CC1(C=O)CC[C@]2(C(=O)O[C@@H]3O[C@H](CO)[C@@H](O)[C@H](O)[C@H]3O)CC[C@]3(C)C(=CCC4[C@@]5(C)C[C@H](O)[C@H](O[C@@H]6OC[C@@H](O)[C@H](O)[C@H]6O)[C@@](C)(CO)C5CC[C@]43C)C2C1` (stereo not given in full): the max response is -5.25% in the test with CRL-7250, -6.07% in the test with HEK293, -0.307% with HaCat and -1.18% with NIH3T3. Also, the molecule was called inactive in the test with KB-3-1.
With `CC(C)(C)OC(=O)N1CCC(OCc2nc(-c3ccncc3)no2)CC1`, the max response in the test on CRL-7250 is -15.9%; in the test with HEK293, 0.811%; with HaCat it was 4.75%; with KB-3-1, -6.38%; with NIH3T3, -1.32%.
As for `COC(=O)c1cc(OC)c(O[C@@H]2O[C@@H](C)[C@H](O)[C@@H](O)[C@H]2O)c(OC)c1`, the molecule was called inactive with CRL-7250. In addition, the max response in the test on HEK293 is -6.73%; in the test with HaCat it was -17.1%; in the test on KB-3-1, 4.85%; with NIH3T3, 2.7%.
Consider `CNC(=O)c1ccccc1Nc1nc(Nc2ccc(N3CCNCC3)cc2)ncc1Cl`, for which the Potency in the test with CRL-7250 is 92 nM (active); in the test with HEK293, 65.1 nM (active); in the test on HaCat it was 9.2 nM (active); in the test with KB-3-1 it was 25.9 nM (active); in the test with NIH3T3, 82 nM (active).
For `CC(C)CC1NC(=O)C2CC3(O)c4ccccc4NC3N2C1=O` (stereo not given), the max response in the test on CRL-7250 was -2.34%; with HEK293 it was 2.06%; with HaCat, -17.2%; with KB-3-1, 7.2%; in the test with NIH3T3, -1.31%.
The like results for `Fc1ccc2nc(CCC#Cc3ccccn3)cn2c1` were, in that order, -4.35%, -6.15%, -2.5%, -13.9% and -0.863%.
As for `O=C(O)/C=C/c1cc2c(cc1O[C@@H]1O[C@H](CO)[C@@H](O)[C@H](O)[C@H]1O)OCO2`, the max response in the test on CRL-7250 is 4.22%; in the test with HEK293, 2.33%; with HaCat, 0.0176%; in the test with KB-3-1, 8.77%; with NIH3T3 it was 4.44%.
`CC(=O)N[C@H]1[C@H](O[C@H]2CC[C@@]3(C)C(CC[C@]4(C)C3CC=C3[C@@H]5CC(C)(C)CC[C@]5(C(=O)OC5OCC(O)C(O)C5O)CC[C@]34C)C2(C)C)O[C@H](COC2OC(C)C(O)C(OC3OC(C)C(O)C(O)C3O)C2O)[C@@H](O)[C@@H]1O` (stereo not given in full): the max response in the test with CRL-7250 was -6.06%; in the test with HEK293, -2.57%; in the test on HaCat, 2.89%; in the test with NIH3T3, 3.74%. For the same molecule, the molecule was classed as inactive in the test with KB-3-1.
On to `C=C1C[C@]23C[C@H]1CC[C@H]2[C@@]1(C)CCC[C@@]2(C)C(=O)O[C@@H]([C@@H]3O)[C@@H]12`, for which the max response is -15.4% in the test with CRL-7250, -8.12% in the test with HEK293, -2.64% with HaCat and -6.16% in the test with NIH3T3. Besides, the result in the test on KB-3-1 was inactive.
For the molecule `COc1cc(O)c([C@@H](CC(=O)N2CC(C)CC(C)C2)c2ccc3c(c2)OCO3)c(OC)c1` (stereo not given in full), the max response with CRL-7250 was -6.18%; in the test with HEK293, -5.89%; with HaCat, -11.1%; in the test on KB-3-1, -2.57%; in the test with NIH3T3, -1.6%.
Regarding `CC(C)(O)CC(CO)NC(=O)CC(O)CC(=O)Cc1ccccc1` (stereo not given), the max response in the test with CRL-7250 was 2.18%; in the test on HEK293 it was 0.672%; with HaCat, 3.84%; in the test on KB-3-1, 2.2%; with NIH3T3, 2.22%.
`CC(=O)OCC1(O)CCC2C(COC3OC(CO)C(O)C(O)C3OC(=O)/C=C/c3ccc(O)cc3)=COC(OC(=O)CC(C)C)C21` (stereo not given): the molecule was called inactive in the test with CRL-7250 and in the test on KB-3-1. Moreover, the max response in the test with HEK293 is -11%; in the test on HaCat, -35.1%; in the test with NIH3T3, 3.4%.
For `CC/C=C\CCO[C@@H]1O[C@H](CO)[C@@H](O)[C@H](O)[C@H]1O`, the max response with CRL-7250 is -3.17%; in the test with HEK293, 0.0515%; in the test on HaCat, -6.57%; in the test with KB-3-1, 3.45%; with NIH3T3, -7.98%.
As for `COC1CC(OC2CCC3(C)C(=CCC4C3C(OC(C)=O)C(OC(=O)/C=C/c3ccccc3)C3(C)C(C(C)O)CCC43O)C2)OC(C)C1OC1CC(OC)C(OC2OC(C)C(OC3OC(CO)C(O)C(O)C3O)C(OC)C2O)C(C)O1` (stereo not given), the max response is 2.68% with CRL-7250; -2.45% in the test on HEK293; 0.93% with HaCat; -1.59% with KB-3-1; 0.895% with NIH3T3.
As to `CC1=C(CCC(C)O[C@@H]2O[C@H](CO)[C@@H](O)[C@H](O)[C@H]2O)C(C)(C)CCC1=O` (stereo not given in full), the max response in the test on CRL-7250 is -22.3%; in the test on HEK293 it was 4.11%; in the test with HaCat, -0.525%; in the test with KB-3-1 it was 8.72%; in the test with NIH3T3 it was -15.3%.
As for `COC(=O)[C@@H](O)[C@H]1[C@@]2(C)CC3(O)[C@@H](C(=O)[C@H]2O)[C@]24O[C@]25CC(=O)O[C@@H](c2ccoc2)[C@]5(C)CCC4[C@]13C` (stereo not given in full), the molecule was called inactive with CRL-7250. Further, the max response with HEK293 is -0.209%; in the test with HaCat, 4.1%; in the test with KB-3-1, 7.49%; with NIH3T3, -5.38%.
